# Measured values published in PubChem BioAssay (Tox21).
# Values without a mark were called inactive. Inconclusive results are not listed. A call without a number means that no potency is given here. Active and inactive are the calls of the source. The call rests on the fitted dose curve; in most records, active means well fitted curve in the direction sought with a large enough effect in the repeat runs; inconclusive means weak or mixed curves; inactive means no such curve, though single readings can be large; an effect the other way counts as inactive or inconclusive.
# Assays:
# [1] = A CellTox Green Cytotoxicity Assay to monitor cytotoxicity in HEK293 cells - 32 hour (AID 1224881); further: nearly all actives have a fitted effect of over 40% in size; further: potency means the concentration at half of the fitted maximal effect
# Summary of the method: (§1)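 Each value comes from one timepoint of a single continuous run in which HEK293 cells with CellTox Green were exposed to compound for up to 40 h at 37 C, dye fluorescence rising with cell death.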
# [2] = A CellTox Green Cytotoxicity Assay to monitor cytotoxicity in HepG2 cells - 0 hour (AID 1224882); further: nearly all actives have a fitted effect of over 35% in size
# Summary of the method: (§2)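 Continuous culture of HepG2 cells with a membrane-impermeant DNA dye; rising fluorescence marks dead cells. Compound exposure lasted up to 40 h at 37 C, with reads every 8 h from 0 h.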
# [3] = A CellTox Green Cytotoxicity Assay to monitor cytotoxicity in HepG2 cells - 32 hour (AID 1224883); further: nearly all actives have a fitted effect of over 50% in size; further: potency means the concentration at half of the fitted maximal effect
# Summary of the method: as §2
# [4] = A CellTox Green Cytotoxicity Assay to monitor cytotoxicity in HEK293 cells - 8 hour (AID 1224884); further: nearly all actives have a fitted effect of over 35% in size; further: potency means the concentration at half of the fitted maximal effect
# Summary of the method: as §1
# [5] = qHTS RealTime-Glo MT Cell Viability Assay in HEK293 cells - 24 hour (AID 1224886); further: nearly all actives have a fitted effect of over 50% in size; further: potency means the concentration at half of the fitted maximal effect; on activity change, negative = cytotoxicity: top concentration of the series differs between compounds
# Summary of the method: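 Homogeneous bioluminescent viability format in HEK293 cells (600 cells/well). Following 5 h at 37 C/5% CO2, 23 nL compound was pintooled; the signal was measured repeatedly during 40 h incubation.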
# [6] = qHTS RealTime-Glo MT Cell Viability Assay in HEK293 cells - 8 hour (AID 1224887); further: nearly all actives have a fitted effect of over 50% in size; further: potency means the concentration at half of the fitted maximal effect; on activity change, negative = cytotoxicity: top concentration of the series differs between compounds
# Summary of the method: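 qHTS format; HEK293 cells with NanoLuc/prosubstrate reagent, 37 C/5% CO2 for 5 h pre-dosing; compounds 23 nL in DMSO; luminescence at each time point reflects viable cells.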
# [7] = A CellTox Green Cytotoxicity Assay to monitor cytotoxicity in HEK293 cells - 16 hour (AID 1224888); further: nearly all actives have a fitted effect of over 35% in size; further: potency means the concentration at half of the fitted maximal effect
# Summary of the method: as §1
# [8] = qHTS RealTime-Glo MT Cell Viability Assay in HepG2 cells - 0 hour (AID 1224889); further: nearly all actives have a fitted effect of over 50% in size; further: potency means the concentration at half of the fitted maximal effect
# Summary of the method: (§3)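 Cell number in HepG2 cultures estimated from NanoLuc luminescence generated by metabolic reduction of a prosubstrate by living cells. The homogeneous, nonlytic format allowed repeated reads at 0, 8, 16, 24, 32 and 40 h of compound exposure.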
# [9] = A CellTox Green Cytotoxicity Assay to monitor cytotoxicity in HepG2 cells - 8 hour (AID 1224890); further: nearly all actives have a fitted effect of over 45% in size; further: potency means the concentration at half of the fitted maximal effect
# Summary of the method: as §2
# [10] = qHTS RealTime-Glo MT Cell Viability Assay in HepG2 cells - 16 hour (AID 1224885); further: nearly all actives have a fitted effect of over 50% in size; further: potency means the concentration at half of the fitted maximal effect
# Summary of the method: as §3
structure (smiles),measurement,setting,value
CO[Si](CCCNc1ccccc1)(OC)OC,Potency,[1],inactive
same,Potency,[2],inactive
same,Potency,[3],inactive
same,Potency,[4],inactive
same,Potency,[5],inactive
same,Potency,[6],inactive
same,Potency,[7],inactive
same,Potency,[8],inactive
same,Potency,[9],inactive
NNc1nc(-c2ccc([N+](=O)[O-])cc2)cs1,Potency,[1],inactive
same,Potency,[2],inactive
same,Potency,[3],inactive
same,Potency,[4],inactive
same,Potency,[5],24.5 µM (active)
same,Potency,[6],inactive
same,Potency,[7],inactive
same,Potency,[8],inactive
same,Potency,[9],inactive
CCOC(=O)c1nc(C(Cl)(Cl)Cl)n(-c2ccc(Cl)cc2Cl)n1,Potency,[1],inactive
same,Potency,[2],inactive
same,Potency,[3],inactive
same,Potency,[4],inactive
same,Potency,[5],inactive
same,Potency,[7],inactive
same,Potency,[8],inactive
same,Potency,[9],inactive
CCC1OCC(COc2ccc(Oc3ccccc3)cc2)O1 (stereo not given),Potency,[1],inactive
same,Potency,[2],inactive
same,Potency,[3],inactive
same,Potency,[4],inactive
same,Potency,[10],inactive
same,Potency,[7],inactive
same,Potency,[8],inactive
same,Potency,[9],inactive
C/C=C1/C(=O)C[C@H]2[C@@H]3CCC4=CC(=O)CC[C@]4(C)[C@H]3CC[C@]12C,Potency,[1],inactive
same,Potency,[2],inactive
same,Potency,[3],48.8 µM (active)
same,Potency,[4],inactive
same,Potency,[5],48.8 µM (active)
same,Potency,[6],24.5 µM (active)
same,Potency,[7],inactive
same,Potency,[8],0.435 µM (active)
same,Potency,[9],inactive
CCN1/C(=C/C=C/c2sc3ccccc3[n+]2CC)Sc2ccccc21,Potency,[1],10.4 µM (active)
same,cytotoxicity,[2],-4.71% [at 15.8 µM]
same,Potency,[3],1.17 µM (active)
same,cytotoxicity increase,[4],-9.76% [at 15.8 µM]
same,Potency,[5],1.17 µM (active)
same,"activity change, negative = cytotoxicity",[6],-21.6% [at 15.8 µM]
same,activity change,[7],"-3.87% [at 15.8 µM, active compounds read high]"
same,"activity change, negative = cytotoxicity",[8],-13.2% [at 15.8 µM]
same,cytotoxicity increase,[9],-7.07% [at 15.8 µM]
Cc1ccc2oc(CN(Cc3ccccc3)C(=O)Nc3c(F)cc(F)cc3F)c(-c3ccc(Cl)cc3)c2c1,Potency,[1],inactive
same,Potency,[2],inactive
same,Potency,[3],inactive
same,Potency,[4],inactive
same,Potency,[5],inactive
same,Potency,[6],inactive
same,Potency,[7],inactive
same,Potency,[8],inactive
same,Potency,[9],inactive
CCCCCCCCCCCCCCCCCC[N+](C)(C)C,Potency,[1],21.9 µM (active)
same,Potency,[2],inactive
same,Potency,[3],49.1 µM (active)
same,Potency,[4],39 µM (active)
same,Potency,[5],19.6 µM (active)
same,Potency,[6],49.1 µM (active)
same,Potency,[7],49.1 µM (active)
same,Potency,[8],inactive
On1ccccc1=S,Potency,[1],1.22 µM (active)
same,Potency,[2],inactive
same,Potency,[3],0.385 µM (active)
same,Potency,[4],inactive
same,Potency,[5],3.85 µM (active)
same,Potency,[7],inactive
same,Potency,[8],inactive
same,Potency,[9],inactive
CCCCCCCCCCC=O,Potency,[1],inactive
same,Potency,[2],inactive
same,Potency,[3],inactive
same,Potency,[4],inactive
same,Potency,[5],inactive
same,Potency,[6],inactive
same,Potency,[7],inactive
same,Potency,[8],inactive
same,Potency,[9],inactive
C[C@@H]1C[C@H]2[C@@H]3CCC4=CC(=O)C=C[C@]4(C)[C@@]3(Cl)[C@@H](O)C[C@]2(C)[C@@]1(OC(=O)c1ccco1)C(=O)CCl,Potency,[1],inactive
same,Potency,[2],inactive
same,Potency,[3],inactive
same,Potency,[4],inactive
same,Potency,[5],inactive
same,Potency,[6],inactive
same,Potency,[7],inactive
same,Potency,[8],inactive
same,Potency,[9],inactive
Oc1cccc(-c2c3nc(c(-c4cccc(O)c4)c4ccc([nH]4)c(-c4cccc(O)c4)c4nc(c(-c5cccc(O)c5)c5ccc2[nH]5)CC4)C=C3)c1,Potency,[1],inactive
same,Potency,[2],inactive
same,Potency,[3],inactive
same,Potency,[4],inactive
same,Potency,[5],23.9 µM (active)
same,Potency,[6],23.9 µM (active)
same,Potency,[7],inactive
same,Potency,[8],inactive
same,Potency,[9],inactive
CC(NN)c1ccccc1 (stereo not given),cytotoxicity increase,[1],-15.1% [at 15.8 µM]
same,cytotoxicity,[2],-2.26% [at 15.8 µM]
same,cytotoxicity increase,[3],-12.7% [at 15.8 µM]
same,cytotoxicity increase,[4],-1.23% [at 15.8 µM]
same,"activity change, negative = cytotoxicity",[5],-0.0571% [at 15.8 µM]
same,"activity change, negative = cytotoxicity",[6],-8.04% [at 15.8 µM]
same,activity change,[7],"-3.48% [at 15.8 µM, active compounds read high]"
same,"activity change, negative = cytotoxicity",[8],-3.22% [at 15.8 µM]
same,cytotoxicity increase,[9],-3.04% [at 15.8 µM]
C1CCCC1,Potency,[1],inactive
same,Potency,[2],inactive
same,Potency,[3],inactive
same,Potency,[4],inactive
same,Potency,[5],inactive
same,Potency,[6],inactive
same,Potency,[7],inactive
same,Potency,[8],inactive
same,Potency,[9],inactive
C=CC(=O)OCC(CO)(COCC(COC(=O)C=C)(COC(=O)C=C)COC(=O)C=C)COC(=O)C=C,Potency,[1],43.1 µM (active)
same,Potency,[2],inactive
same,Potency,[3],21.6 µM (active)
same,Potency,[4],inactive
same,Potency,[10],5.43 µM (active)
same,Potency,[8],inactive
same,Potency,[9],inactive
CCN(CCC#N)c1ccc(N=Nc2c(Cl)cc([N+](=O)[O-])cc2Cl)cc1,Potency,[1],inactive
same,Potency,[2],inactive
same,Potency,[3],inactive
same,Potency,[4],inactive
same,Potency,[5],inactive
same,Potency,[6],inactive
same,Potency,[7],inactive
same,Potency,[8],inactive
same,Potency,[9],inactive
CCCCCCCCCCCCCCCCCC[N+](C)(C)Cc1ccccc1,Potency,[1],24.8 µM (active)
same,Potency,[2],inactive
same,Potency,[3],22.1 µM (active)
same,Potency,[4],19.7 µM (active)
same,Potency,[5],6.23 µM (active)
same,Potency,[6],24.8 µM (active)
same,Potency,[7],22.1 µM (active)
same,Potency,[9],55.5 µM (active)
CCCN(CCC)c1c([N+](=O)[O-])cc(C(F)(F)F)c(N)c1[N+](=O)[O-],Potency,[1],54.8 µM (active)
same,Potency,[2],inactive
same,Potency,[3],54.8 µM (active)
same,Potency,[10],48.9 µM (active)
same,Potency,[5],19.4 µM (active)
same,Potency,[6],9.75 µM (active)
same,Potency,[8],inactive
CC(=O)N1CCN(c2ccc(OC[C@H]3CO[C@](Cn4ccnc4)(c4ccc(Cl)cc4Cl)O3)cc2)CC1,Potency,[1],49 µM (active)
same,Potency,[2],inactive
same,Potency,[3],49 µM (active)
same,Potency,[10],49 µM (active)
same,Potency,[5],21.9 µM (active)
same,Potency,[6],24.5 µM (active)
same,Potency,[7],49 µM (active)
same,Potency,[8],24.5 µM (active)
same,Potency,[9],inactive
CC(C)n1nc(-c2cc3cc(O)ccc3[nH]2)c2c(N)ncnc21,Potency,[1],inactive
same,Potency,[2],inactive
same,Potency,[3],23.9 µM (active)
same,Potency,[4],inactive
same,Potency,[5],0.301 µM (active)
same,Potency,[7],inactive
same,Potency,[8],inactive
same,Potency,[9],inactive
